From the supplement of paper PMC10477191
± gives the standard deviation of the averaged measurements.

System: Drosophila ezoana antennal basiconic sensillum ab2
Experiment: odor-evoked OSN spike response (post minus pre-stimulus); higher = stronger neuronal excitation
Conditions: odor dilution: 10^-4
Method: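 Single sensillum recordings from antennal basiconic sensilla of D. ezoana. A 500 ms pulse of odorant (10^-4 in mineral oil or DMSO) was delivered; the response is the change in action potential frequency between the 1 s pre- and post-stimulus windows (spikes/s).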

| Compound | odor-evoked OSN spike response |
| --- | --- |
| CC(C)=O [acetone] | 73.7 ± 37 spikes/s |
